Laboratory results as given in PubChem BioAssay AID624330 (Southern Research Specialized Biocontainment Screening …, 2012).
The whole screen tested about 340,000 compounds, of which about 2,100 (0.62%) were called active.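 Rule for the calls: active = first-screen hits whose inhibition reached a set limit at any dose in the follow-up dose series; inconclusive = inhibition above the set first-screen limit but never retested; inactive = the rest.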 These entries were drawn from the full list. Potency and affinity values are given separately.

The compounds below were run against Rac GTPase-activating protein 1 (Homo sapiens) (UniProt Q9H0H5) (assay: MgcRacGAP GTPase-activating activity inhibitors, confirmation, biochemical, ADP Hunter fluorescence, primary and confirmatory (AID 624330;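 note: fluorescence reports GDP produced by GAP-driven GTP hydrolysis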)). Details: MgcRacGAP-stimulated Rac1 GTP hydrolysis, at 30 µM, active compounds read high, GST-tagged Rac1 F28L mutant substrate.
Sequence of Rac GTPase-activating protein 1 (Homo sapiens) (Q9H0H5 whole entry, looked up): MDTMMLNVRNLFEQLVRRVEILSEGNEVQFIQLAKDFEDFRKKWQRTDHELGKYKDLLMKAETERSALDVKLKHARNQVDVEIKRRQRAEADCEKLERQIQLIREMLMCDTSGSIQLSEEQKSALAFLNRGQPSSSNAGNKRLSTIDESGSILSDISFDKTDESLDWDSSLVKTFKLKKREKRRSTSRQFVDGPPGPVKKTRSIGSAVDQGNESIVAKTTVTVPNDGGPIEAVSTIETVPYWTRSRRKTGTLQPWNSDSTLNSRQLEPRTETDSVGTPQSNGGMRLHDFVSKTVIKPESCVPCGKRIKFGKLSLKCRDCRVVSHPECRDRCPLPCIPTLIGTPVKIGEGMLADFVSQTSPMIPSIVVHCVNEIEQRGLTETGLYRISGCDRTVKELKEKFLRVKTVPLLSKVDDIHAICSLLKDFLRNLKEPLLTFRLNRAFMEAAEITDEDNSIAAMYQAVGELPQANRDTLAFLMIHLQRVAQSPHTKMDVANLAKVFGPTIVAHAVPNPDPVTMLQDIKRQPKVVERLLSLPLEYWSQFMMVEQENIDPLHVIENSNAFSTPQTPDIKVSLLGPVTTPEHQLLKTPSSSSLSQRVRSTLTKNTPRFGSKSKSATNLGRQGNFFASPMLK

inhibition, inactive:
O=C(O)CN1C(=O)NC2(CCc3ccccc32)C1=O (centres undefined) 2.93%
Cc1noc(C)c1S(=O)(=O)N1CCCC(C(=O)NCC2CCCO2)C1 (centres undefined) 4.53%
COc1ccc(NC2CCCN(C(=O)CCN3CCOCC3)C2)cc1 (centres undefined) 12.5%
COc1ccc(NC2CCCN(C(=O)CN3CCOC3=O)C2)cc1OC (centres undefined) 22.5%
CC(C)c1ccc(NC2CCCN(C(=O)CN3CCOC3=O)C2)cc1 (centres undefined) 8.4%
CC(C)c1ccc(NC2CCCN(C(=O)CCN3CCCO3)C2)cc1 (centres undefined) 2.53%
CC(C)c1ccc(NC2CCCN(C(=O)CCN3Cc4ccccc4C3=O)C2)cc1 (centres undefined) 4.84%
COc1ccc(NC2CCCN(C(=O)CCCN3CCCCC3=O)C2)cc1 (centres undefined) 29.9%
CN1OC[C@@H]2CN(Cc3cc(Cl)cc(Cl)c3)[C@H](c3cccc(-c4ccc(C#N)cc4)c3)C[C@@H]21 13.8%
COc1ccc(OCc2nnc(SCC(=O)N3CCCC3)o2)cc1 5.88%
CC1CN(Cc2ccccc2Cl)CC(C)O1 (centres undefined) 16.3%
O=C(COc1ccccc1[N+](=O)[O-])Nc1cccc(C(=O)Nc2ccccc2C(=O)O)c1 17.3%
C=CCC1NS(=O)(=O)O[C@H](CCCC)[C@@H]1O (some centres undefined) -14.4%
O=C(O)CCC(=O)OCCc1cc2ccccc2c(=O)o1 -1.63%
O=C(c1ccc(=O)n(Cc2ccc(Cl)c(Cl)c2)c1)N1CCOCC1 1.2%
CC(C)N1C(=O)CSC1c1ccc(Br)cc1 (centres undefined) 9.21%
Cc1ccccc1/C=N/NC(=O)c1cccnc1 4.63%
O=C(N/N=C/c1cccc2ccccc12)c1cccnc1 7.15%
COc1ccc(/C=N/NC(=O)c2cccnc2)c2ccccc12 10.9%
Cc1ccsc1/C=N/NC(=O)c1cccnc1 6.67%
COc1ccccc1CNC(=O)CCNS(=O)(=O)/C=C/c1ccc(C)cc1 -0.75%
COc1cc(N)c2ncccc2c1Br 20%
Nc1ccc(Br)c2cccnc12 9.68%
COc1cc(NC(=O)c2cccnc2SC)cc(OC)c1OC 9.4%
COc1cc(N)c2ncccc2c1Cl 7.55%
COc1cc(NC(C)CCCN)c2ncccc2c1 (centres undefined) -2.49%
COc1cc(NC(C)CCCN)c2ncccc2c1Oc1ccccc1 (centres undefined) 1.99%
CCOC(=O)N1CCN(c2ccc(N3C(=O)CCCC3=O)cc2[N+](=O)[O-])CC1 4.36%
O=C(CCNS(=O)(=O)c1ccc2[nH]c(=O)oc2c1)Nc1ccccc1 -24.4%
